Consider 15 compounds from PubChem BioAssay.

Calls of active or inactive are those of the source. Unless noted, the rule behind the calls is not given here.

Assay [1] has as its system Wnt5a (protein binding on small-molecule microarray). The assay is described as follows: small molecules binding Wnt5a protein – biophysical, small-molecule microarray, 635/667 nm fluorescence, primary screen (AID 1142).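 Note: fluorescence read at 667 nm with signal to noise per printed feature.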 Conditions: 635 nm fluorescence, higher = more signal.
Assay [2] can be described thus: ATP-based viability of Huh7 replicon cells – cell-based, CellTiter-Glo luminescence, basal, 48 h, cytotoxicity control for HCV replication inhibitor project, primary screen (AID 1143).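 Note: Huh7 hepatoma cells carrying a hepatitis C replication reporter with no stimulus; test concentration not given here.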 Conditions: higher = more signal, called active from +8 up or from −8 down.
Assay [3] can be described thus: Pseudomonas biofilm growth suppression – PAO1 strain, BacTiter-Glo luminescence, LB-PBS, primary screen (AID 1144). Particulars: P. aeruginosa PAO1 biofilm, 12 h, higher = more signal.
Assay [4] in a line: basal CRE-LacZ reporter activity in PC12 – cell-based, unstimulated, primary screen (AID 1145). Particulars: no forskolin, luminescence, 4.5 h, higher = more signal, called active from +8 up or from −8 down.
A short description of assay [5]: forskolin-driven CRE-LacZ activity in PC12 – cell-based, CRE-LacZ reporter, forskolin-stimulated, primary screen (AID 1146).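 Note: PC12 cells with 6xCRE LacZ reporter stimulated by forskolin 10 µM; beta-galactosidase reporter signal reflecting CREB driven transcription.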 Conditions: luminescence, 4.5 h, higher = more signal, called active from +8 up or from −8 down.
The target of assay [6] is Streptavidin (Streptomyces avidinii) (UniProt P22629). The assay can be described thus: compounds binding control protein streptavidin – biophysical, small-molecule microarray, 635/667 nm fluorescence, artefact control for SMM compound annotation, primary screen (AID 1147).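 Note: signal reflects streptavidin binding to arrayed compounds as a control protein.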 Conditions: higher = more signal.
Assay [7] is described as follows: probe aInhba binding on compound microarray – biochemical, small-molecule microarray, 635/667 nm fluorescence, primary screen (AID 1148).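 Note: score merges 667nm spot fluorescence with signal-to-noise for antibody binding to printed compounds.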 Particulars: higher = more signal.
Assay [8] deals with Torsin-1A (Homo sapiens) (UniProt O14656). The assay can be described thus: TOR1A wild-type binding on microarray – cell lysate, small-molecule microarray, lysate, 635/667 nm, primary screen (AID 1149). Particulars: COS7 hTOR1A-WT lysate, 635 nm fluorescence, higher = more signal.
For assay [9] the target is unchanged. The assay can be described thus: torsin A mutant lysate binding on microarrays – cell lysate, small-molecule microarray, COS7 lysate, 635/667 nm fluorescence, primary screen (AID 1150).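 Note: score pools 667 nm emission and signal to noise measuring lysate protein binding.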 Conditions: COS7 hTOR1A mutant lysate, 635 nm fluorescence, higher = more signal.
Assay [10] concerns Sonic hedgehog protein (Shh). The assay is described as follows: Sonic hedgehog microarray binding compounds – biochemical, small-molecule microarray, 635/667 nm fluorescence, primary screen (AID 1151).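 Note: Shh protein binding to compounds spotted on small-molecule microarray slides; score combines spot fluorescence intensity with signal-to-noise across triplicate slides.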 Conditions: 635 nm fluorescence, higher = more signal.

Torsin-1A (Homo sapiens), sequence (O14656 whole entry, looked up): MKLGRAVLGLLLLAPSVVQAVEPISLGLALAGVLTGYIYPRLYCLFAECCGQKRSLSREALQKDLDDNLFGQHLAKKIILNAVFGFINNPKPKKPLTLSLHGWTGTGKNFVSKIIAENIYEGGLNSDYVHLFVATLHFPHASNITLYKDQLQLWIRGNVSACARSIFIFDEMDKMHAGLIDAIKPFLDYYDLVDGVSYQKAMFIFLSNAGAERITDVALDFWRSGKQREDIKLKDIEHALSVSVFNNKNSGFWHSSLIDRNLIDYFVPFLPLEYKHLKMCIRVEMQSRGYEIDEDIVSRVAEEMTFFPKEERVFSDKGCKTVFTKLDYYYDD
Streptavidin (Streptomyces avidinii), sequence (P22629 whole entry, looked up): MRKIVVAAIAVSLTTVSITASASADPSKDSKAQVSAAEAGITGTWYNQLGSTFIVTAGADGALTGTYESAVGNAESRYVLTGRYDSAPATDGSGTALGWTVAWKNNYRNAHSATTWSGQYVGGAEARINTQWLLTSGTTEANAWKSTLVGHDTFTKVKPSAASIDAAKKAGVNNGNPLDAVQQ

With `COCCOC(=O)N1C(=O)[C@@]2(c3cc(C#Cc4ccc(OC)cc4)ccc31)[C@H](C(=O)NC[C@H](O)c1ccccc1)[C@H]1C(=O)O[C@H](c3ccccc3)[C@H](c3ccccc3)N1[C@@H]2c1ccc(OCCO)cc1`, the composite z-score in assay [1] is 0.76; in assay [6], 0.277; in [7] it was 0.0184; in [8], 0.161; in assay [9], 0.963; in assay [10], 1.62. Also, the z-score was -5.48 (inactive) in [2], -1.73 (inactive) in assay [3], -1.42 (inactive) in assay [4] and -0.544 (inactive) in assay [5].

For the compound `CCOC(=O)C1=C[C@@H](c2ccccc2)N(S(=O)(=O)c2ccc(C)cc2)[C@H]1c1ccccc1`, the composite z-score came to 0.202 in [1]; 1.1 in assay [6]; 0.0925 in [7]; 0.0157 in [8]; 0.176 in [9]; 0.212 in assay [10]. In addition, the z-score in [2] was -1.91 (inactive); in [3], -0.42 (inactive); in assay [4], -0.275 (inactive); in [5], 0.294 (inactive).

For the compound `[N-]=[N+]=Nc1ccccc1C[C@]1(C(=O)O)N=C(c2ccc(OCCCO)cc2)O[C@H]1c1ccccc1`, the composite z-score was 0.0269 in assay [1]; 0.261 in assay [6]; 0.189 in assay [7]; 1.05 in [8]; 1.45 in [9]; -0.536 in [10]. Besides, the z-score in [2] is -0.218 (inactive); in assay [3] it was -0.54 (inactive); in [4], 2.53 (inactive); in [5], -0.522 (inactive).

With `CC(C)CCC[C@@H](C)[C@H]1CC[C@@]2(C)C3=C(CC[C@]12C)[C@@]1(C)CC[C@H](OC(=O)c2ccccc2)C(C)(C)C1CC3` (stereo not given in full), the composite z-score in assay [1] is 0.0964; in assay [6], 0.18; in [7], -0.178; in assay [8], 0.316; in [9] it was 0.171; in assay [10], 0.364. Further, the z-score was -1.16 (inactive) in [2], -1.65 (inactive) in assay [3], 0.581 (inactive) in assay [4] and -0.653 (inactive) in [5].

`CCOC(=O)C1=CCC(c2ccco2)N(S(=O)(=O)c2ccc(C)cc2)C1` (stereo not given): the composite z-score in [1] is 0.45; in [6], 1.64; in assay [7] it was 0.0841; in [8], 0.55; in [9] it was 1.24; in [10], 0.409. Also, the z-score was -2.95 (inactive) in [2], -1.65 (inactive) in assay [3], -0.0228 (inactive) in assay [4] and 0.887 (inactive) in assay [5].

For `COC(=O)C1=CC(CCCO)=CC(c2ccc(CN3CCCC3)cc2)N(Cc2cc3c(cc2Br)OCO3)C=C1C(=O)OC` (stereo not given), the composite z-score in assay [1] is 0.804; in assay [6], 1.98; in assay [7], 0.36; in assay [8], 0.0851; in assay [9], 2.59; in assay [10], -0.249. The z-score in assay [2] was -0.0928 (inactive); in assay [3], -0.44 (inactive); in [4] it was 0.0118 (inactive); in [5], -0.602 (inactive).

As to `O=C(O)[C@@H]1C[C@@H]2C(=O)N3CCC[C@H]3C(=O)N2[C@@H]1c1cccc(OCCO)c1`, the composite z-score in [1] came to 1.25; in assay [6], 3.76; in assay [7], 1.95; in [8], 2.99; in [9] it was 2.12; in assay [10] it was 2.02. In addition, the z-score was -0.0592 (inactive) in assay [2], 1.36 (inactive) in assay [3], 0.143 (inactive) in assay [4] and -0.382 (inactive) in assay [5].

For `Cc1ccc(S[C@]2(C(=O)NC(C)C)CC(=O)N(Cc3ccccc3Cl)[C@@H]2c2ccc(CO)cc2)cc1`, the composite z-score in assay [1] was -0.323; in assay [6], -1.03; in [7], -0.149; in [8] it was -2.93; in assay [9], -1.86; in assay [10], -0.761. In addition, the z-score was -2.67 (inactive) in assay [2], -0.141 (inactive) in assay [3], -0.295 (inactive) in [4] and 0.506 (inactive) in assay [5].

On to `CC1(C)C(=O)C(c2ccccc2)=C2CN3C(=O)N(CCc4ccccc4)C(=O)C3(Cc3ccc(F)cc3)C=C21` (stereo not given), for which the composite z-score in [1] is 0.198; in assay [6], 0.326; in [7], 0.349; in assay [8], -0.448; in assay [9] it was 0.0142; in [10], -1.41. In addition, the z-score was -1.86 (inactive) in assay [2], -0.425 (inactive) in assay [3], 0.587 (inactive) in assay [4] and -0.0536 (inactive) in assay [5].

As to `C=CCNC(=O)[C@H]1[C@@H]2C(=O)O[C@@H](c3ccccc3)[C@@H](c3ccccc3)N2[C@@H](c2ccc(OCCO)cc2)[C@]12C(=O)Nc1ccc(C#CCNC(N)=O)cc12`, the composite z-score in assay [1] is 0.314; in assay [6], 0.756; in [7], 0.0857; in assay [8] it was 0.207; in [9], 0.125; in assay [10], 1.61. For the same compound, the z-score in [2] is -0.384 (inactive); in assay [3], -0.78 (inactive); in assay [4], 0.559 (inactive); in assay [5], 0.123 (inactive).

In the case of `COc1ccc([Si](C)(C)[C@H]2[C@H](CC(=O)N3CCC[C@H]3CO)O[C@@]3(C(=O)N(Cc4ccc(N5CCC5=O)cc4)c4ccccc43)[C@@H]2C)cc1`, the composite z-score was 0.699 in assay [1]; 0.39 in assay [6]; -0.0523 in assay [7]; 1.1 in [8]; 0.43 in assay [9]; 1.77 in assay [10]. For the same compound, the z-score is -5.51 (inactive) in assay [2], 0.0292 (inactive) in [3], 0.18 (inactive) in assay [4] and -0.404 (inactive) in [5].

For `CCOC(=O)C[C@H]1[C@H](OC(=O)c2ccc(C(=O)c3ccccc3)cc2)[C@@H](NC(=O)CC(C)C)c2cc(OCCCO)ccc2N1C(=O)Cc1ccc(OC)cc1`, the composite z-score was 0.11 in assay [1]; -0.0635 in assay [6]; 0.128 in [7]; 0.311 in [8]; 0.498 in [9]; -0.0145 in assay [10]. In addition, the z-score was -0.349 (inactive) in assay [2], -0.356 (inactive) in assay [3], 0.731 (inactive) in assay [4] and -0.117 (inactive) in assay [5].

As for `O=C(NCC(O)CO)[C@@]1(CCS(=O)(=O)c2ccccc2)COC(c2ccc(OCCCO)cc2)=N1` (stereo not given in full), the composite z-score is 0.556 in assay [1]; 0.985 in assay [6]; 0.228 in assay [7]; 1.13 in [8]; 1.91 in [9]; -0.504 in assay [10]. The z-score in assay [2] is -1.2 (inactive); in [3], 0.063 (inactive); in assay [4], 0.33 (inactive); in assay [5], 0.0138 (inactive).

Turning to `C=CCN1C(=O)[C@]2(O[C@H](CCO)[C@@H]([Si](C)(C)c3ccc(OC)cc3)[C@@H]2C)c2cc(N3C(=O)COc4ccccc43)ccc21`, the composite z-score in assay [1] was 0.01; in assay [6], 0.435; in assay [7], -0.0245; in [8], -0.339; in assay [9] it was 0.072; in assay [10], 1.18. Moreover, the z-score in [2] was -8.07 (active); in [3], 0.518 (inactive); in assay [4], 27.2 (active); in [5], -3.5 (inactive).

Turning to `COc1ccc(CCNC(=O)[C@@]2(Cc3ccccc3I)c3ccccc3C(=O)N(Cc3ccccc3Cl)[C@H]2c2ccc(CO)cc2)cc1`, the composite z-score in [1] was 0.0402; in assay [6], -0.555; in assay [7], 0.502; in assay [8] it was -0.36; in assay [9], 0.397; in [10] it was 0.527. For the same compound, the z-score in [2] was -2.74 (inactive); in [3], -0.144 (inactive); in assay [4], 0.0387 (inactive); in [5] it was 0.752 (inactive).
